Compound activity as filed in PubChem.
BoNT-A LC inh2: blocks Botulinum neurotoxin A light chain protease; actives 0.17% (n = 360,000); AID 588499; multiplex microsphere protease substrate cleavage, flow cytometry; inhibition, % at 10 µM; also: plate controls were buffer without enzyme for full effect and enzyme alone for no effect
Autofluor counter: counter-screen for toxin protease inhibitors: compound fluorescence; compound autofluorescence counterscreen, microsphere flow cytometry; active compounds read high; fluorescence intensity (no concentration beside the values); actives 3.1% (n = 360,000); AID 624483; in the data active = fluorescence intensity above about 16000; inconclusive = no clear call, values can overlap the other calls
Anthrax LF prot: inhibitors of Bacillus anthracis lethal factor protease. inhibition, % at 10 µM. actives 0.12% (n = 360,000). P15917. AID 588501. multiplex microsphere protease cleavage assay, LF; also: plate controls were buffer without enzyme for full effect and enzyme alone for no effect
Target sequence (P15917 whole entry, looked up): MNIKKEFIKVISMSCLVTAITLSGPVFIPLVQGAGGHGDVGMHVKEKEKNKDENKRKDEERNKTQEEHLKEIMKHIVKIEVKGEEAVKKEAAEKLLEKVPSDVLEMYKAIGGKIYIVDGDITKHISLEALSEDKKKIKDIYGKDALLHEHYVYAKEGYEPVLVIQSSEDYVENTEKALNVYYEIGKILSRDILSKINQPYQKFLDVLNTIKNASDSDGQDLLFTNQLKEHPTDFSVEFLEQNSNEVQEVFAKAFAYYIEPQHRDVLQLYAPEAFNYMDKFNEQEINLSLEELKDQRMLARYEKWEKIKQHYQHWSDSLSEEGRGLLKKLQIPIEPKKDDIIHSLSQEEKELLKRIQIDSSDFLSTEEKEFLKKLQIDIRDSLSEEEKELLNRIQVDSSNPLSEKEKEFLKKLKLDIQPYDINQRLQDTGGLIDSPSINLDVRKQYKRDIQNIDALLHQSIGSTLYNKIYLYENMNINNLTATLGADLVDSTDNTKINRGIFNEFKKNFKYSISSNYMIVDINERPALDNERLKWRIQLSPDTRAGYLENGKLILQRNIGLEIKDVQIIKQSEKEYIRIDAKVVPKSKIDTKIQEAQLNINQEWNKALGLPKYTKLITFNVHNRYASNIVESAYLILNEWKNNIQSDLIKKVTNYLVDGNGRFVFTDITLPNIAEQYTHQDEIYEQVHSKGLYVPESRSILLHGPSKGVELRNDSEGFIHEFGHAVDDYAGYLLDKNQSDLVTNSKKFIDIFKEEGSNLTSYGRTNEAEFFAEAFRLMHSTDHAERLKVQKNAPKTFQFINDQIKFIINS
SSB-PriA inh: K. pneumoniae PriA-SSBct interaction inhibition | AlphaScreen SSBct-PriA binding, biotinylated peptide | inhibition, % at 33 µM | actives 0.6% (n = 430,000) | AID 1272365; in the data active = inhibition mostly above about 37%, no sharp cut-off; inactive = mostly below about 20%;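 also: plate controls were negative control peptide for no effect and reference peptide for full effect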
BoNT-F LC inh: inhibitors of Botulinum neurotoxin F light chain protease. Multiplex microsphere protease cleavage assay, flow cytometry. AID 588497. inhibition, % at 10 µM. actives 0.22% (n = 360,000); in the data active = inhibition above about 35%, passing the limit was not always enough; inconclusive = no clear call, values can overlap the other calls; also: plate controls were buffer without enzyme for full effect and enzyme alone for no effect
* = called active by the depositor; i = inactive; ? = inconclusive; nt = no result given; ! = not confirmed by another sample. The list is not random: actives were taken first. Their share in the collection is about 3.1%. Rule as the data show it, unless noted: active = inhibition above about 30%; inconclusive = no clear call, values can overlap the other calls; inactive = below that.

SMILES | BoNT-A LC inh2 | Autofluor counter | Anthrax LF prot | SSB-PriA inh | BoNT-F LC inh
COc1cc(-c2cc(C(=O)O)[nH]n2)cc(OC)c1OC | nt | nt | nt | -8 | nt
O=C1c2cccc3c(O)ccc(c23)C(=O)N1Cc1ccccc1 | 1 | 7829 | 51* | -19 | 111*
CCOC(=O)c1ccc(N/C=C/C(=O)c2ccc(OC)c(OC)c2)cc1 | 4 | 19087* | 2 | 5 | 7
COCCNC(=S)NN=Cc1ccccc1C(=O)O | nt | nt | nt | -11 | nt
O=C(CSc1nnc2ccc(-c3cccc([N+](=O)[O-])c3)nn12)Nc1ccc2c(c1)OCO2 | nt | nt | nt | 9 | nt
CCOP(=O)(OCC)c1nc(-c2cccc3ccccc23)oc1NCc1ccccc1 | -5 | 17554* | -5 | -4 | -9
Nn1c(SCC(=O)Nc2cc(C(F)(F)F)ccc2Cl)nnc1-c1ccco1 | nt | nt | nt | -12 | nt
CCN(CC)S(=O)(=O)c1ccc(C(=O)OCCN2C(=O)c3cccc4c(N5CCOCC5)ccc(c34)C2=O)cc1 | 35* | 7204 | 28 | -28 | 20
CCn1ncc(C2=NOC(C(=O)NCc3ccccc3)C2)c1C (stereo unspecified) | ? | 26555* | -1 | -19 | -10
COc1cccc2cc(NC(=O)C3CCCCC3)c(=O)oc12 | ? | 21365* | 0 | -13 | 5
O=c1[nH]c2ccc(Cl)cc2c(-c2ccccc2)c1N1CCN(CCO)CC1 | ? | 20528* | -1 | -2 | 1
N#Cc1ccc(S(=O)(=O)NC2CCN(Cc3ccccc3)CC2)cc1 | ? | 4899 | 19 | -7 | ?
Cc1onc(-c2c(F)cccc2Cl)c1C(=O)Nc1sc2c(c1C(N)=O)CCC2 | -1 | 16903* | -3 | -7 | -2
O=C(Cn1nnc(-c2cccc(C(F)(F)F)c2)n1)N1CCOCC1 | 1 | 22585* | -4 | -2 | 1
O=C(CSc1nccn1Cc1ccc2c(c1)OCO2)NC1CCCCC1 | nt | nt | nt | 5 | nt
CCOC(=O)C(C)Sc1ccc2nnc(-c3ccccn3)n2n1 (stereo unspecified) | nt | nt | nt | 76* | nt
Cc1cc(C)cc(NC(=O)N2CCC(c3nc4ccccc4o3)CC2)c1 | -2 | 20562* | -1 | -10 | -3
CCOc1ccc(NC(=O)CSCc2cnn(-c3ccccc3)c2-n2cccc2)cc1 | 1 | 19959* | -2 | -12 | -1
CC(=NNc1ccnc2cc(Cl)ccc12)c1ccc(N)cc1 | nt | nt | nt | 71* | nt
COc1ccc(CC(=O)N2CCN(c3cccc(C)c3C)CC2)cc1 | -3 | 4224 | -4 | -23 | 9
Fc1ccc(OCCn2cnc(Cl)c2Cl)cc1 | -1 | 4674 | -3 | 15 | -3
COCC(=O)NCC1CN(c2ccc(F)cc2)C(=O)O1 (stereo unspecified) | nt | nt | nt | -10 | nt
COc1ccccc1CNC(=O)CCN1C(=O)COc2ccc(C)cc21 | ? | 21217* | 0 | -1 | 5
O=[N+]([O-])c1ccc(Nc2c([N+](=O)[O-])ccc3c2=NC2(CCCCC2)N=3)cc1 | nt | nt | nt | 90* | nt
C=CCOc1ccc(/C(CC)=N/O)c(OC)c1 | ? | 23301* | -2 | nt | 1
SMILES | BoNT-A LC inh2 | Autofluor counter | Anthrax LF prot | SSB-PriA inh | BoNT-F LC inh
O=C(O)c1ccc(Nc2ccc([N+](=O)[O-])c3nonc23)cc1 | 1 | 3089 | -4 | -5 | -7
O=C(Nc1ccc(Cl)c([N+](=O)[O-])c1)c1ccc(NCCCN2CCOCC2)c([N+](=O)[O-])c1 | 1 | 23261* | -2 | 10 | -2
CN1C(=O)c2oc3ccc(Br)cc3c(=O)c2C1c1cccnc1 (stereo unspecified) | nt | nt | nt | 1 | nt
CCC(=O)OCc1c(C(F)(F)F)nn(C)c1Sc1ccc(F)cc1 | 0 | 8845 | -10 | -5 | -4
CCCCCCCCN1C(=O)C(O)=C(C(C)=O)C1c1ccccn1 (stereo unspecified) | -26 | 31940* | -5 | -8 | -45
CCOC(=O)CC(C)=NNc1ccc([N+](=O)[O-])cc1[N+](=O)[O-] | nt | nt | nt | 47* | nt
CCN1CCN(c2nc3ccccc3nc2C(C#N)S(=O)(=O)c2ccc(C)c(C)c2)CC1 (stereo unspecified) | 0 | 22821* | -1 | -21 | -2
CCOC(=O)C1CCCN(CCC(C)c2ccccc2)C1 (stereo unspecified) | 6 | 21853* | 0 | -8 | 8
c1ccc(-n2ncc3c(N4CCCCC4)ncnc32)cc1 | 8 | 5347 | 15 | -12 | 7
CCC(C(=O)NC1CCCC1)N(C(=O)Cn1nnc(-c2ccc(OC)c(OC)c2)n1)c1cccc(O)c1 (stereo unspecified) | 1 | 5462 | 0 | -2 | 7
COc1ccc(-n2c(SCC(=O)Nc3ccc4c(c3)OCO4)nc3ccccc3c2=O)cc1 | -2 | 23540* | -6 | -22 | -8
Cc1cc2cc(CNC(=O)c3ccccc3C)ccc2[nH]1 | nt | nt | nt | 0 | nt
Cn1c(-c2ccc(C=O)s2)nc2c3ccccc3c3ccccc3c21 | 79* | 2883 | 48* | -7 | 40*
COC(=O)CSc1nnc(-c2ccc3c(c2)OCO3)n1C | 1 | 2903 | -2 | -10 | -16
O=C1c2[nH]nc(-c3ccccc3O)c2C(c2ccc(F)cc2)N1CC1CCCO1 (stereo unspecified) | 0 | 9799 | -6 | 0 | -8
CCOC(=O)N1CCC(NC(=O)CSCc2nc(-c3ccc(OC)c(OC)c3)oc2C)CC1 | ? | 20515* | 0 | -7 | -3
O=C(NC1CCCCCCC1)C1c2ccccc2C(=O)N1Cc1ccco1 (stereo unspecified) | 1 | 9541 | 1 | -6 | 9
O=C(Nc1ccc2nsnc2c1)c1ccc2c(c1)OCO2 | -2 | 23719* | -3 | -4 | -6
O=C(COc1ccc2ccccc2c1)NCCOc1ccc2c(c1)OCO2 | nt | nt | nt | 37* | nt
O=C(O)CCN1C(=O)/C(=C\c2ccc(-c3nc4ccccc4s3)o2)SC1=S | 47* | 2421 | 40* | 0 | 11
Cc1ccc(NCCC(=O)c2cccc([N+](=O)[O-])c2)cc1 | 0 | 10591 | -3 | 32 | 2
COc1ccc(NC(=O)C(NC(=O)OC(C)(C)C)C(C)OCc2ccccc2)cc1 (stereo unspecified) | ? | 21191* | 0 | -3 | -8
COc1cccc(N(CC(=O)NCC2CCCO2)C(=O)CNS(=O)(=O)c2ccccc2)c1 (stereo unspecified) | -1 | 3735 | -5 | -20 | -10
Cc1nc2nc3c(cn2n1)C(=O)CCC3 | -2 | 21199* | -2 | -12 | -3
CCCCNC(=O)CNC(=O)c1cccs1 | -1 | 11602 | -3 | 1 | -7
SMILES | BoNT-A LC inh2 | Autofluor counter | Anthrax LF prot | SSB-PriA inh | BoNT-F LC inh
CCN(CC)C(=O)Oc1ccccc1NC(C)=O | ? | 20729* | 0 | 9 | -4
Cc1c(C)c2ccc(O[C@@H]3O[C@H](CO)[C@H](O)[C@H](O)[C@H]3O)c(C)c2oc1=O | 0 | 3203 | -12 | -6 | 12
Cc1ccccc1-n1c(=O)/c(=C\c2ccco2)s/c1=C(/C#N)C(=O)Nc1ccccc1 | 8 | 20678* | 4 | nt | 8
COc1cccc2sc(N3CC(OC(=O)COc4ccccc4C)C3)nc12 | nt | nt | nt | -5 | nt
COc1ccc(NC(=O)c2cc(-c3ccco3)on2)cc1 | 0 | 4074 | -3 | 0 | -6
CC(=O)Nc1nonc1NC(=O)CSc1nc2ccccc2o1 | 0 | 22359* | -2 | 0 | 0
C=CCn1c(SCc2c(F)cccc2Cl)nnc1-c1ccco1 | 0 | 16837* | -2 | -4 | 0
